From PubChem BioAssay
DAX1 inh-1 – DAX1 (NR0B1) inhibition, primary screen. HEK293T StAR-luciferase reporter, SF-1/DAX-1 repression relief. inhibition, % at 6.8 µM. 370,000 compounds, 1.1% hits. AID 652010;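 active = inhibition above the mean over all tested compounds plus 3 SD, cut at about 3.6% in these data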;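 note: 0% = DAX-1 cells with DMSO and 100% = cells lacking DAX-1 with DMSO; higher inhibition means more luminescence from relief of DAX-1 repression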
hcDAF-12 act – H. contortus DAF-12 activation, primary screen. 370,000 compounds, 1.4% hits. HEK293 hcDAF-12 lit1-tk-luc reporter, luminescence; 0% DMSO, 100% Δ7-dafachronic acid. AID 652067. activation, % at 6.8 µM;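 active = activation above the mean of all tested compounds plus 3 SD, cut at about 5.5% in these data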;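 note: 100% = response to 3 µM Δ7-dafachronic acid high control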
hgDAF-12 ag – agonists of H. glycines DAF-12 nuclear receptor; HEK293 GAL4-hgDAF12 UAS-luciferase reporter, agonist luminescence; normalized to butyrate control; activation, % at 6.8 µM; 370,000 compounds, 1.8% hits;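 active = activation above a cutoff set at the mean of all screened compounds plus 3 SD, cut at about 10% in these data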;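 note: 0% = DMSO wells and 100% = sodium butyrate wells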
ssDAF-12 act – activators of S. stercoralis DAF-12 nuclear receptor. HEK293 ssDAF-12/GRIP1 lit1-tk-luc reporter, luminescence; % of 3 µM dafachronic acid response. activation, % at 6.8 µM. 370,000 compounds, 1% hits. AID 652126;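 active = activation above the mean over all tested compounds plus 3 SD, cut at about 0.9% in these data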;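 note: 0% = DMSO-only wells and 100% = 3 µM delta7-dafachronic acid wells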
DAX1 inh-2 – inhibits human nuclear receptor DAX1 | AID 504766 | inhibition, % at 6.75 µM | P51843 | HEK293 Gal4-DAX1 luciferase reporter, luminescence | 340,000 compounds, 0.99% hits;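 active = inhibition above the mean over all tested compounds plus 3 SD, cut at about 4.2% in these data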;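 note: 0% = DAX1-transfected cells with DMSO and 100% = empty-vector control cells with DMSO; inhibition shows as a rise in luminescence from relieved DAX1 repression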
Target sequence (P51843 207-470 limits assumed): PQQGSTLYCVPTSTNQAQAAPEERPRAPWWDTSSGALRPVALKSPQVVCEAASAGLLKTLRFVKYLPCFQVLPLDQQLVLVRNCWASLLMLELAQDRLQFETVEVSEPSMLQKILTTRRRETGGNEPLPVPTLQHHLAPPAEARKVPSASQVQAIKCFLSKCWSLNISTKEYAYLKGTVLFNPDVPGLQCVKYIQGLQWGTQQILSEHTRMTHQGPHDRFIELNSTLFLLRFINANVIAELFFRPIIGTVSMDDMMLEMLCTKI
* marks the source's active call; other numbers are inactive results; . = no result shown. Most compounds without a hit are left out; they make up all but 4.1% or so of the library.

SMILES	DAX1 inh-1	hcDAF-12 act	hgDAF-12 ag	ssDAF-12 act	DAX1 inh-2
COCCCNc1ccn2nc(-c3cc(OC)c(OC)c(OC)c3)cc2n1	-2	0	-1	-1	.
CCOC(=O)C1CCN(C(=O)C(C)Sc2ccc(Cl)cc2)CC1 (configuration not stated)	0	-1	3	-1	4.7*
CCOC(=O)Cn1c(=O)cc(C)c2ccccc21	1	0	2	-1	4.5*
Oc1ccc(-c2csc(Nc3ccccn3)n2)c(O)c1	1	4	9	1	4.6*
COc1cccc(C(=O)NCCC2=CCCCC2)c1OC	3	2	8	1	4.5*
Cc1nn2c(-c3ccccc3)nnc2c2ccccc12	1	4	2	0	1
COc1cccc(OCc2ccc(Cn3nc(NC(=O)NCCc4ccc(OC)c(OC)c4)c4ccccc43)cc2)c1	0	5.8*	2	2.2*	.
C/C(Cc1ccccc1)=N\NC(=O)c1cccnc1	0	-3	-1	0	0
O=C(Nc1ccc(F)cc1)OCc1cn(Cc2ccc(F)cc2F)nn1	-1	-2	3	-1	.
N#Cc1cc2cc3c(cc2nc1N1CCCCC1)OCCO3	-1	6.2*	-5	0	2
CCOC(=O)c1sc(NC(=O)c2ccc(CC)s2)nc1C	2	0	6	-1	0
COC(=O)[C@]12C[C@H](CC(=O)NCC34CC5CC(CC(C5)C3)C4)C(=O)N(CCC3=CCCCC3)C1=C[C@H](C(C)C)O[C@@H]2C1CC1	0	0	-2	-2	.
Cc1cccc(C)c1NC(=O)C(c1cccc([N+](=O)[O-])c1)N(C)C(=O)c1ccccn1 (configuration not stated)	-1	-1	-2	1.0*	0
Cc1csc2nc(CCNS(=O)(=O)c3cccs3)cn12	3	1	13*	-1	0
Oc1c(/C=N/c2ncn[nH]2)ccc2ccccc12	0	2	0	1.2*	0
COc1cc(NC(=O)c2ccccn2)cc(OC)c1OC	0	-1	0	-1	1
Cc1cc(C)nc(Nc2nc3ccccc3o2)n1	1	1	5	-1	3
COc1ccc(CNC(=O)c2cc(C)nn2-c2ccccc2)cc1	0	0	-2	-1	6.7*
CC(C)Sc1nsc2nc(=O)c(/C=C3\C=Nc4ccccc43)c(N)n12	0	-1	5	-1	2
NC(=O)c1nnsc1Sc1c(C(N)=O)nnn1-c1cccc(N)c1	0	-1	3	-1	2
COc1ccc2c(c1)CNC2CS(=O)(=O)NC1CCCC1 (configuration not stated)	-1	2	1	0	.
CCOC(=O)c1nn(-c2ccc(C)c(C)c2)cc1O	3	5	13*	-1	2
CCC(=O)N1CCC1(C)C(=O)Nc1cc(-c2ccccc2)nn1C (configuration not stated)	3	-1	11*	-1	.
COc1cc(/C=C/CO)ccc1O[C@@H]1O[C@H](CO)[C@@H](O)[C@H](O)[C@H]1O	1	1	-2	-1	4.7*
COc1ccc(CCNC(=O)COC(=O)CSc2ccc([N+](=O)[O-])cc2)cc1OC	-1	-1	6	-1	0
SMILES	DAX1 inh-1	hcDAF-12 act	hgDAF-12 ag	ssDAF-12 act	DAX1 inh-2
Cn1cccc1C(=O)N1CCN(S(=O)(=O)c2ccc(C(C)(C)C)cc2)CC1	-1	-3	-3	-1	.
O=C(NCCc1ccccc1)c1cccc(NC(=O)C2CCC2)c1	3	2	10	0	0
Cn1c2ccccc2c2cc(C(=O)N3CCN(CCO)CC3)sc21	0	3	1	1	5.4*
CC(Oc1ccccc1Cl)C(=O)N(Cc1ccco1)C1CCS(=O)(=O)C1 (configuration not stated)	1	-1	-2	1.6*	-2
CC(=O)Nc1ccc(NC(=O)c2nc(S(=O)(=O)Cc3cccc(C)c3)ncc2Cl)cc1	4.0*	-3	-5	-1	0
COC(=O)c1cc(N=Nc2c(C)[nH]c3ccccc23)cc(C(=O)OC)c1	0	0	3	-1	1
O=C(COc1ccccc1C(=O)c1cnn(-c2ccccc2)c1)Nc1ccc2ccccc2c1	2	3	11*	1.3*	1
C=CCN1C(=O)[C@@H](CC(=O)NCCCC)[C@]2(C(=O)OCC)CCCCC/C=C/12	0	1	1	-1	.
CN(CCCOC(=O)c1occ2ccccc12)C1CN(Cc2cn(Cc3ccccc3Cl)nn2)S(=O)(=O)C1 (configuration not stated)	0	-2	2	-2	.
Cc1ccc2oc(-c3ccc(NC(=O)c4ccncc4)cc3O)nc2c1	1	0	12*	0	1
COc1ccc(-c2noc(CN(C)C3CCOCC3)n2)cc1	0	0	-2	-1	1
CC(C)(C)N(Cc1cn(CC2CCCCC2)nn1)S(=O)(=O)c1ccc(F)cc1Br	-1	-1	1	-2	.
CS(=O)(=NS(=O)(=O)c1ccc(Cl)cc1)c1ccccc1 (configuration not stated)	0	0	3	-2	4.3*
O=C(/C=C/c1ccccc1)Nc1cccnc1Cl	2	2	10	1.8*	2
O=C(CN1C(=O)c2ccc([N+](=O)[O-])cc2C1=O)NC1CCS(=O)(=O)C1 (configuration not stated)	0	1	-2	-1	5.6*
COc1cccc(NC(=O)Nc2c(-c3ccc(C(F)(F)F)cc3)nc3ncccn23)c1	1	-1	6	-1	.
N#C/C(=N\Nc1ccc(F)cc1)C(=O)C1CC1	0	0	0	-1	.
COc1ccc(-c2cc3ncnc(Cl)c3s2)cc1	1	4	11*	0	1
CCN(Cc1cn(Cc2ccccc2)nn1)S(=O)(=O)c1ccccc1Br	-1	-3	-4	0	.
Cc1c(Cl)cccc1NC(=O)C(=O)NNS(=O)(=O)c1ccc(F)cc1	.	.	.	.	3
COc1cc(C)ccc1OCc1cc(C(=O)N(C)CCCN2CCOCC2)no1	1	5	10*	1.8*	2
COc1ccc(C2=CC(=O)CC(C)(C)C2=O)cc1	0	2	-1	-1	.
COc1ccc(CN2C(C(=O)NC3CCCC3)CSCCS2(=O)=O)cc1 (configuration not stated)	0	-3	0	-1	.
COc1cc(-c2coc3c(C(=O)NC4CCCCC4)cccc23)ccc1O	-3	-2	-1	-2	.
